PAX8 reporter: lowers PAX8-driven luciferase in RMG-I cells; RMG-I TPO-luciferase reporter, SteadyGlo, 24 h; inhibition, % at 12.6 µM; actives 1.2% (n = 360,000); AID 652154;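 active = mean replicate inhibition at least 60% with every replicate also reaching 60%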;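 also: luciferase light reporting Pax8 driven TPO promoter activity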
EBV LMP1 NFkB: reduces LMP1-driven NF-kappaB luciferase signal | AID 504558 | LMP1-induced NF-kappaB luciferase reporter cells, luminescence | inhibition, % at 12.5 µM | actives 0.69% (n = 350,000); in the data active = inhibition above about 41%
TROY signal inh: blocks TROY-dependent signaling in reporter cells | actives 0.98% (n = 360,000) | inhibition, % at 10 µM | Q293 LMP1-TROYcd NF-kB luciferase reporter, 4 h | AID 1347056;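 active = compounds whose plate-normalised and pattern-corrected inhibition of the luciferase reporter signal at the single screening dose is 50% or more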
EWS-Fli inh: inhibitors of EWS/Fli oncoprotein transcriptional activity; A673 NR0B1-luciferase reporter, viability-normalised; inhibition, % at 12.6 µM; actives 0.67% (n = 350,000);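 active = mean inhibition of at least 50% after viability correction, with every replicate also passing that limit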;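 also: firefly luciferase signal divided by Alamar Blue viability fluorescence both relative to DMSO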
TWEAK Fn14 block: TWEAK-Fn14 signaling inhibition | inhibition, % at 10 µM | AID 1159606 | actives 2% (n = 360,000) | TWEAK-stimulated Fn14 reporter cells, luciferase luminescence, 8 h; in the data active = inhibition above about 50%
LGR2 inh: Drosophila LGR2 receptor signaling inhibition; AID 720647; actives 0.35% (n = 380,000); inhibition, % at 9.99 µM; HEK293 LGR2, CRE-luciferase, bursicon-stimulated, 4 h;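 active = drop in luminescence signal, shown as inhibition above about 50% in the replicate tests, limit read from the data, passing the limit was not always enough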;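 also: agonist challenge used bursicon conditioned medium at about half maximal strength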
Hits are given with their value; . = inactive; ? = inconclusive; / = no result shown; ! = a repeat was not active. Shown are actives, neighbours in structure and some others; about 3.2% of the full set was active somewhere.

SMILES | PAX8 reporter | EBV LMP1 NFkB | TROY signal inh | EWS-Fli inh | TWEAK Fn14 block | LGR2 inh
O=C(Nc1ccccc1F)N[C@H]1CC[C@@H](CCNS(=O)(=O)c2ccc(Cl)cc2)O[C@H]1CO | . | / | / | . | / | .
C[C@@H]1CN([C@@H](C)CO)C(=O)c2cc(NC(=O)C3CCCCC3)ccc2O[C@@H](C)CCCCO[C@H]1CN(C)Cc1ccc2c(c1)OCO2 | . | / | / | . | / | .
CCCNC(=O)N1CC2(CN(C(=O)c3ccncc3)C2)c2c([nH]c3cc(OC)ccc23)[C@H]1CO | / | / | / | . | / | .
FC(F)(F)c1nnc2c(Sc3ccccc3)nc3ccccc3n12 | . | . | . | / | . | /
CC1(C)CC2CC(C)(CN2C(=O)c2cc(-c3ccc(O)cc3)on2)C1 (stereo not drawn) | . | . | 62 | . | . | .
CC(=O)Nc1ccccc1C(=O)C(=O)Nc1ccc(C)c(F)c1 | 69 | . | . | . | . | .
O=[N+]([O-])/C=C\c1ccc(N2CCOCC2)cc1 | . | ? | 53 | . | 53 | ?
COc1cc(NC(=O)CSc2ncnc3c2cnn3Cc2ccccc2)cc(OC)c1 | / | . | . | / | 62 | /
O=C(C[n+]1cc(-c2ccc(Cl)cc2)n2c1CCC2)N1c2ccccc2Sc2ccccc21 | 70 | . | . | / | . | .
O=C(c1cccs1)N1CCN(c2ncc(C(F)(F)F)cc2Cl)CC1 | . | . | . | . | . | .
COCC(=O)N1[C@H](C#N)[C@H](c2ccccc2-c2cccc(OC)c2)[C@@H]1CO | . | / | / | . | / | .
COc1ccc(CCN2C(=O)CSC2=Nc2ccc(C(C)C)cc2)cc1OC | . | . | . | . | 58 | .
CCn1c(SCC(=O)Nc2nc3ccc(OC)cc3s2)nc2c1c(=O)n(C)c(=O)n2C | / | . | . | / | 58 | 54
Cn1cccc1Cc1nnc(SCC(=O)Nc2nc3ccccc3s2)n1CCc1ccccc1 | / | . | . | . | . | /
CCC(=O)Nc1ccc2c(c1)OC[C@@H](C)N(Cc1nccs1)C[C@H](C)[C@H](OC)CN(C)C2=O | . | / | / | . | / | .
C[C@@H]1CCCCO[C@H](CN(C)S(=O)(=O)c2cccs2)[C@@H](C)CN([C@@H](C)CO)C(=O)c2cc(NS(=O)(=O)c3ccc(Cl)cc3)ccc2O1 | 68 | / | / | . | / | .
C[C@H]1CN([C@@H](C)CO)C(=O)CCCn2cc(nn2)CO[C@@H]1CN(C)Cc1ccc2c(c1)OCCO2 | / | / | / | . | / | .
O=C(Nc1ccccc1C(=O)Nc1nnc(C(F)(F)F)s1)c1ccccc1Cl | 63 | . | 66 | . | 62 | .
CC(=O)N/C(=N\c1nc(C)cc(C)n1)Nc1ccc2ccccc2c1 | . | . | 77.5 | . | 74.0 | .
COc1ccc(CNC(=O)c2cccc3c(-c4ccc(F)c(F)c4)coc23)cc1OC | / | / | . | / | 64 | /
C[C@H]1CN([C@@H](C)CO)C(=O)c2cc(NS(C)(=O)=O)ccc2O[C@@H]1CN(C)C(=O)NC1CCCCC1 | . | / | / | . | / | .
C[C@H]1CN([C@@H](C)CO)C(=O)c2cccc(NC(=O)c3cnccn3)c2O[C@H]1CN(C)S(=O)(=O)c1ccc(Cl)cc1 | / | / | / | . | / | .
C[C@H](CO)N1C[C@H](C)[C@H](CN(C)C(=O)C2CCC2)Oc2ncc(C3=CCCC3)cc2C1=O | / | / | / | . | / | .
O=S(=O)(c1ccccc1)c1nc(NCc2ccccc2)sc1Cl | . | . | . | . | . | .
C[C@@H]1CN([C@@H](C)CO)C(=O)c2cccc(NS(=O)(=O)c3ccccc3)c2O[C@H]1CN(C)S(=O)(=O)c1ccc(F)cc1 | . | / | / | . | / | .
COc1ccc(C(=S)N2CCOCC2)cc1OC(=O)c1ccc([N+](=O)[O-])cc1[N+](=O)[O-] | . | . | . | . | 100 | .
C[C@H](CO)N1C[C@H](C)[C@@H](CN(C)S(=O)(=O)c2ccc(F)cc2)Oc2ccc(NC(=O)Nc3ccc(C(F)(F)F)cc3)cc2C1=O | 75! | . | . | . | . | .
O=C(NC12CCC(O)C(SC1)/C2=N/O)c1ccccc1 (stereo not drawn) | . | . | . | / | 83 | /
COc1ccccc1S(=O)(=O)N(C)C[C@H]1Oc2cc(C#CCC3CCCC3)ccc2S(=O)(=O)N([C@H](C)CO)C[C@H]1C | 84! | . | . | . | . | .

Screening results from PubChem.
